Assay outcomes as filed in PubChem.
Sampled rows, rich in hits. Any-hit rate of the full collection: about 7%.
KLK7 zymogen act = proKLK7 zymogen activators, primary screen, biochemical, fluorescence intensity. Kallikrein-7 (Homo sapiens), P49862. purified proKLK7, EDANS-DABCYL substrate fluorescence; 100% is mature enzyme control, 0% vehicle. activation, % at 7 µM. actives 0.9% (n = 370,000). AID 652039, 2013;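 active = activation above the mean of all tested compounds plus 3 SD, computed per campaign excluding outliers beyond control limits, cut at about 13% in these data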
NR3A LBD binder = binders of NR3A ligand-binding domain, primary screen, biophysical, differential scanning fluorimetry, uHTS | Glutamate receptor ionotropic, NMDA 3A (GRIN3A) ligand-binding domain | NR3A LBD differential scanning fluorimetry, Tm shift; 0% = protein alone, 100% = glycine-bound protein | Tm shift relative to glycine control, % at 25 µM | actives 2.5% (n = 340,000) | AID 1259313, 2017;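 active = melting temperature shift of at least 10% of the positive control shift, at one fixed dose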
rCAG binder = binders of r(CAG) RNA repeats, primary screen, biochemical, fluorescence | AID 651821, 2012 | actives 1.3% (n = 370,000) | inhibition, % at 3 µM | r(CAG) RNA repeat, TO-PRO-1 dye displacement fluorescence;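 active = inhibition above the plate cutoff, the mean of all test compounds on that plate plus 3 SD, cut at about 35% in these data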;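 note: 0% = DMSO alone and 100% = 100 µM mitoxantrone as full dye displacement; higher means more dye released from RNA so lower well fluorescence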
AHR act = AHR activators, primary screen, cell-based, luminescence, luciferase reporter, human | Aryl hydrocarbon receptor (Homo sapiens), P35869 | AHR-responsive luciferase reporter cells | activation, % at 5 µM | actives 2.5% (n = 320,000) | AID 2796, 2010; in the data active = activation above about 47%;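 note: 0% = vehicle wells and 100% = reference agonist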
ADAM17 inh = ADAM17 inhibitors, primary screen, biochemical, QFRET; Disintegrin and metalloproteinase domain-containing protein 17 (Homo sapiens), P78536; recombinant ADAM17, EDANS/DABCYL FRET peptide cleavage; inhibition, % at 6.95 µM; actives 0.83% (n = 370,000);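 active = inhibition above the mean of compounds lying between control limits plus 3 SD, set per campaign, cut at about 8.5% in these data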;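 note: 0% = DMSO-only wells as the low control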
ADAM10 inh = human ADAM10 inhibitors, primary screen, biochemical, QFRET, HTS. Disintegrin and metalloproteinase domain-containing protein 10 (Homo sapiens), O14672. AID 720582, 2013. inhibition, % at 7 µM. recombinant ADAM10, EDANS/DABCYL FRET peptide cleavage, 3 h. actives 0.62% (n = 370,000);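 active = inhibition above a per-campaign cutoff equal to the mean of compounds falling between control-based bounds plus 3 SD, cut at about 20% in these data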;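 note: 0% = DMSO wells while the 100% control is not disclosed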
Starred values were filed as active, the others as inactive; i = inactive; · = not tested or not shown.

SMILES	KLK7 zymogen act	NR3A LBD binder	rCAG binder	AHR act	ADAM17 inh	ADAM10 inh
C=CCN1[C@@H](C)COc2cccc(N3CCSCC3)c2S1(=O)=O	-1	·	0	·	2	6
CC1(C)C(C=C(Cl)Cl)C1C(=O)Nc1ccc([N+](=O)[O-])cc1 (configuration not stated)	0	8	10	3	11*	25*
Cc1ccc(S(=O)(=O)N2CCCC2C(=O)N2CCc3ccccc3C2)cc1C (configuration not stated)	0	·	2	·	1	-10
CCOC(=O)c1c(C)[nH]c2ccc(O)cc12	-1	26*	0	65*	-6	-8
O=C(OCC#CCSc1nnc(-c2cccc3ccccc23)o1)c1ccc(F)cc1F	·	·	·	·	-1	-3
COc1cc(C(=S)N2CCCC2)ccc1OCc1ccccc1	0	1	-5	1	-1	1
COc1cc2nc(Nc3cccc(F)c3)nc(N)c2cc1OC	0	17*	7	33	-17	-25
COc1ccc(Cl)cc1C=CC=NNS(=O)(=O)c1ccc(C)cc1	3	20*	28	·	-2	-27
O=C(CC1Nc2ccccc2NC1=O)NCCc1ccccc1 (configuration not stated)	-2	0	4	49*	-31	-96
Cc1cccc(NC(=O)c2ccc(S(=O)(=O)N3CCCC3)cc2)c1C	0	-3	-4	1	-2	6
CC(=O)Oc1ccc(-c2csc(Nc3ccccn3)n2)cc1	0	·	1	·	0	9
Oc1ccc(N=Cc2ccc(-c3cccs3)s2)cc1	-87	27*	22	1	i	i
COc1cccc(-c2nn(-c3ccccc3)cc2CN(C)C(C)c2ccon2)c1 (configuration not stated)	0	-2	-6	68*	-1	8
Cc1ccc(C2NC(=O)c3n[nH]c(C)c32)cc1 (configuration not stated)	1	·	3	·	-5	-35
COc1ccc(-c2cc(C(=O)NN=Cc3ccc(-c4ccccc4)cc3)[nH]n2)cc1	1	·	9	·	3	1
Cc1nn(CC(=O)Nc2sc3c(c2C#N)CCC(C(C)(C)C)C3)c(C)c1[N+](=O)[O-] (configuration not stated)	0	14*	3	-4	-2	-3
COc1ccc(Oc2ccc(NC(=O)c3ccccc3C)cc2)cc1	0	17*	1	-2	3	13
CCCCCCc1cc2cc(C(=O)NCc3ccccc3)c(=N)oc2cc1O	-1	-3	10	3	-96	-341
CN(C)S(=O)(=O)c1cccc(NC(=O)COC(=O)c2cc(-c3cccc(Br)c3)nc3ccccc23)c1	-4	22*	17	2	3	1
O=C(NCCc1ccccc1)C(=O)Nc1ccc([N+](=O)[O-])cc1	0	1	0	1	-2	1
O=C(NCc1ccccc1)[C@H]1CCCN1C(=O)[C@H]1CCCN1C(=O)c1ccc(F)cc1F	0	·	2	·	0	-2
O=S(=O)(N/N=C/c1cccnc1)c1ccc(Cl)c(Cl)c1	1	0	1	2	3	1
CN(C)S(=O)(=O)c1cccc(NC(=O)c2c[nH]c3ccccc23)c1	0	10	12	49*	-3	-8
O=C(/C=C/c1cccnc1)c1ccccc1O	2	15*	1	15	-17	-33
O=C(NN/C(=N/S(=O)(=O)c1ccc(Cl)cc1)c1ccccc1)c1ccc(O)cc1	-1	37*	3	-1	1	5
COc1ccc(Cl)cc1C(=O)NC(=S)Nc1nc(C)cc(C)n1	0	-1	-1	9	-2	5
Nc1c(C(=O)NCCN2CCOCC2)c2nc3ccccc3nc2n1-c1ccc2c(c1)OCO2	0	1	14	1	-10	-34
